From PubChem BioAssay
Only some compounds are listed: those with a hit (about 10% of all), similar ones and a draw of the others.
ALDH1A1 inh = blocks purified human ALDH1A1 activity; Purified ALDH1A1, NADH fluorescence, propionaldehyde substrate; 220,000 compounds, 7.3% hits; P00352; Potency, µM (doses to about 75.3 µM), actives largely listed as inhibitors
Target sequence (P00352 whole entry, looked up): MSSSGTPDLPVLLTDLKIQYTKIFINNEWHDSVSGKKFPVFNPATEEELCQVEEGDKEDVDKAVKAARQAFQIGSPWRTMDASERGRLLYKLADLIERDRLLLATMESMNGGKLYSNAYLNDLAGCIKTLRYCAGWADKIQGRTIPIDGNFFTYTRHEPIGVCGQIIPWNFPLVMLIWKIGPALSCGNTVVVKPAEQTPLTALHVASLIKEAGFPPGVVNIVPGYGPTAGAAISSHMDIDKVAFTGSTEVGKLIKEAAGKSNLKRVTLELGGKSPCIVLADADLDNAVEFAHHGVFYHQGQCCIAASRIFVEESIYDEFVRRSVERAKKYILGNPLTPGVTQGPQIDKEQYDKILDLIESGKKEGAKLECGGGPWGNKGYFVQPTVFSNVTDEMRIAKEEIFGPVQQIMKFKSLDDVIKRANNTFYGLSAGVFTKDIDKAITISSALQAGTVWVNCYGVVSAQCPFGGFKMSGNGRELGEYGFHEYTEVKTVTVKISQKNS
Lamin A splicing = changes lamin A minigene splicing in HeLa cells. HeLa LMNA splicing GFP/RFP minigene ratio, 48 h. Potency, µM (titrated, usually from 46.1 µM), actives largely listed as inhibitors. 200,000 compounds, 0.01% hits; active means well fitted inhibition curve with a large enough effect in the signal ratio, with a control signal flat, not every such curve was filed as active; inconclusive means small, poorly fitted or top-dose-only effect, or effect the other way, or a change in a side signal; the % refers to the signal ratio
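S3 HeLa stable clones carrying a lamin A-EGFP splicing minigene plus DsRed2 were seeded at 600 cells/well in Opti-MEM with 2% FBS, pin-dosed and incubated 48 h at 37°C. Acumen cytometry (488 nm) gave the GFP/RFP total-intensity ratio.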
HPGD inh = HPGD (human) dehydrogenase inhibition; Potency, µM, most hits filed as inhibitors; P15428; 150,000 compounds, 4.3% hits; purified HPGD, NADH fluorescence kinetic, PGE2 substrate; AID 894
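NADH formation kinetics: reaction with 30 uM PGE2 and 1 mM NAD+ (final), 20 nM enzyme, Tris-HCl pH 8 with Tween 20, after 15 min compound preincubation at room temperature. Fluorescence change, last versus first of five reads.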
PNC inhibitor = blocks assembly of the perinucleolar compartment. activity change (PNC), negative = inhibition, % at 10 µM. 140,000 compounds, 3.1% hits. PC3M PTB-GFP, PNC prevalence imaging, 16 h; hits give low values;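 active means readout at or below -70, meaning at least 70% loss of cells showing the perinucleolar compartment, a nuclear body marking cancer cells; inconclusive means readout between -30 and a set limit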
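PC3M cells stably expressing PTB-GFP, 750–1000 cells/well, treated 16 h at 37 °C with compound (23 nl of library stock), in duplicate. After paraformaldehyde fixation and Hoechst stain, imaged at 20x; PNC prevalence scored by image analysis.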
KinaseGlo FLuc = counter-screen: inhibitors of Kinase-Glo firefly luciferase; Q27757; Kinase-Glo luciferase, ATP luminescence, 8 min; Potency, µM (doses to about 38.3 µM), usual class: inhibitors; 200,000 compounds, 0.28% hits; AID 1379; active means well fitted inhibition curve with a large enough effect; inconclusive means small, poorly fitted or top-dose-only effect; further: nearly all actives have a fitted effect of over 60% in size
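Recombinant Kinase-Glo luciferase, 10 uM ATP (linear range), luciferin; imidazole pH 7.2 / KCl / MgCl2 / Tween / BSA buffer; 8 min RT; luminescence.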
Each line names hits and unclear results; the compound was inactive in the other large screens. Unless noted, the call rests on the fitted dose curve; in most records, active means well fitted inhibition curve with a large enough effect (not every such curve was filed as active); inconclusive means small, poorly fitted or top-dose-only effect, or another doubt; inactive means no such curve, though single readings can be large or run the other way.

CS(C)(=O)=O	none (no result: Lamin A splicing, PNC inhibitor)
c1nnc(NC2=NCCCCC2)s1	none
CC(C)CO/N=C1/C[C@@H](O)[C@@H](O)[C@@H]2[C@@H]3C(=O)N(c4cccc(Oc5ccccc5)c4)C(=O)[C@H]3CC[C@@H]12	none (no result: Lamin A splicing, HPGD inh, PNC inhibitor, KinaseGlo FLuc)
O=C1C(=O)c2ccccc2C(O)=C1C(CCc1ccccc1)C1=C(O)c2ccccc2C(=O)C1=O	ALDH1A1 inh inconclusive, HPGD inh inconclusive (no result: Lamin A splicing, PNC inhibitor)
COc1ccc(N=C2SC(CC(=O)Nc3ccccc3)C(=O)N2Cc2ccccn2)cc1 (stereo not given)	ALDH1A1 inh 2.2µM, Lamin A splicing inconclusive (no result: HPGD inh, PNC inhibitor)
COc1ccccc1C(OC(=O)c1cccs1)C(=O)NCc1ccco1 (stereo not given)	ALDH1A1 inh 25µM, PNC inhibitor inconclusive
COC(=O)c1c(NC(C)=O)sc(Cc2ccccc2)c1C	none
O=C(CSc1oc(-c2ccccc2)nc1S(=O)(=O)c1ccc(F)cc1)NCC1CCCO1 (stereo not given)	ALDH1A1 inh inconclusive, HPGD inh inconclusive, PNC inhibitor -100
CCc1nc(N[C@H](C(=O)O)C(C)C)c2oc3ccccc3c2n1	ALDH1A1 inh 0.79µM (no result: Lamin A splicing, HPGD inh, PNC inhibitor, KinaseGlo FLuc)
CSc1ccc(C(=O)C2CCCN(C(=O)c3ccsc3)C2)cc1 (stereo not given)	ALDH1A1 inh 5µM (no result: Lamin A splicing, HPGD inh, PNC inhibitor)
CCOC(=O)c1c(C)oc2nc(C)nc(NCCc3ccc(C)cc3)c12	none (no result: ALDH1A1 inh, HPGD inh, PNC inhibitor, KinaseGlo FLuc)
CCOc1ccc2nc(/N=C/c3c(C)[nH]n(-c4ccccc4)c3=O)sc2c1	ALDH1A1 inh inconclusive, KinaseGlo FLuc inconclusive
Cc1ncc(CSc2ccccc2N)c(CO)c1O	none (no result: Lamin A splicing, PNC inhibitor)
CC(=O)Nc1ccc(S(=O)(=O)N2CCc3nc(COc4ccccc4)c4c(c3C2)CO[C@@H](C)C4)cc1	none (no result: PNC inhibitor)
CC(=O)Nc1cc(C(=O)NCc2ccco2)ccc1Sc1ccc(Cl)cc1	ALDH1A1 inh inconclusive, PNC inhibitor -102.8
CC(C)C(NC=C1C(=O)OC(C)(C)OC1=O)C(=O)O (stereo not given)	ALDH1A1 inh 8.9µM
CC1CCCCN1C(=O)CSc1nc2cc3c(cc2c(=O)n1Cc1ccc2c(c1)OCO2)OCO3 (stereo not given)	ALDH1A1 inh 22.4µM, PNC inhibitor -86.7
CCNC(=S)NS(=O)(=O)c1ccc(CC)cc1	ALDH1A1 inh inconclusive, HPGD inh inconclusive
COc1ccc(NC(=O)CCc2c(C)nn(-c3ccc(N4CCOCC4)nn3)c2C)cc1Cl	none (no result: ALDH1A1 inh, HPGD inh, PNC inhibitor, KinaseGlo FLuc)
CC(C)N=C=NC(C)C	none (no result: Lamin A splicing, PNC inhibitor, KinaseGlo FLuc)
CSCC[C@@H](Nc1nc(-c2ccccc2)nc2c1oc1ccccc12)C(=O)O	ALDH1A1 inh 11µM
CC(C)N(C(=O)CSc1nnc(Cn2nnc3ccccc32)n1C)C(C)C	none
Cc1cccc(N2C(=O)CSC23C(=O)N(CC(=O)NCc2ccccc2Cl)c2ccccc23)c1 (stereo not given)	none (no result: ALDH1A1 inh, HPGD inh, PNC inhibitor, KinaseGlo FLuc)
O=C(NCCc1csc2nc(-c3ccccc3F)nn12)c1ccco1	none (no result: ALDH1A1 inh, HPGD inh, PNC inhibitor, KinaseGlo FLuc)
CO[C@H]1COC(=O)C/C=C\[C@H](C)[C@@H](OC)COC(=O)[C@@H](C)NC(=O)C/C=C\[C@@H]1C	none (no result: Lamin A splicing, HPGD inh, PNC inhibitor, KinaseGlo FLuc)
COc1ccc(NC(=O)c2ccccc2SC)cc1	ALDH1A1 inh inconclusive (no result: Lamin A splicing, HPGD inh, PNC inhibitor)
Cc1cc(C(=O)OCC(=O)N2CC(C)OC(C)C2)ccc1[N+](=O)[O-] (stereo not given)	ALDH1A1 inh inconclusive (no result: HPGD inh, PNC inhibitor)
O=C(CN1C(=O)CSc2ccc(S(=O)(=O)N3CCCCC3)cc21)NCc1ccc(F)cc1Cl	none (no result: ALDH1A1 inh, HPGD inh, PNC inhibitor, KinaseGlo FLuc)
Cc1ccccc1-c1nnc(SCc2ccccc2F)o1	Lamin A splicing inconclusive, HPGD inh 15.8µM
CC(=O)Oc1ccc(-n2c(=O)c3ccccc3c3ccccc3c2=O)cc1	none (no result: HPGD inh, PNC inhibitor)
COc1ccc(-c2cn3cccnc3n2)cc1NC(=O)Cc1ccccc1	none (no result: ALDH1A1 inh, HPGD inh, PNC inhibitor, KinaseGlo FLuc)
CCNC(=O)c1ccc2nc(CCc3ccccc3)oc2c1	none (no result: ALDH1A1 inh, HPGD inh, PNC inhibitor, KinaseGlo FLuc)
CCN1C(=O)C(O)(CC(=O)c2ccc(-n3cccc3)cc2)c2ccccc21 (stereo not given)	PNC inhibitor -100
